Results reported in PubChem BioAssay (Tox21).
Inconclusive results are not listed. Activity calls are given as the source filed them. The call rests on the fitted dose curve; in most records, active means well fitted cell-killing curve with a large enough effect in the repeat runs; inconclusive means weak or mixed curves; inactive means no such curve, though single readings can be large or run the other way.

Experiment: qHTS assay to identify small molecule agonists of the peroxisome proliferator-activated receptor delta (PPARd) signaling pathway - cell viability counter screen (AID 743211); further: nearly all actives have a fitted effect of over 55% in size
Conditions: PPARd-bla HEK293H viability, CellTiter-Glo luminescence, 17 h; series mostly up to 62.6 µM; activity change, negative = cytotoxicity: at the top concentration
Source text: U.S. Tox21 Program National Center for Advancing Translational Sciences [NCATS] NIH Chemical Genomics Center [NCGC] U.S. Environmental Protection Agency [EPA] National Institutes of Environmental Health Sciences [NIEHS] National Toxicology Program [NTP] U.S. Food and Drug Administration [FDA] Tox21 Assay Overview: The peroxisome proliferator-activated receptors (PPARs) are lipid-activated transcription factors of the nuclear receptor superfamily with three distinct subtypes namely PPAR alpha, PPAR delta (PPARd) and PPAR gamma. All these subtypes heterodimerizes with Retinoid X receptor (RXR) and have different physiological functions. […] To identify the compounds that activate PPAR-delta signaling, GeneBLAzer PPAR delta UAS-bla HEK293H cell line (Invitrogen, Carlsbad, CA, USA) containing a beta-lactamase reporter gene under the control of an Upstream Activator Sequence (UAS) was used to screen the Tox21 compound library. The cytotoxicity of the Tox21 compound library against the PPARd-bla cell line was tested in parallel by measuring the cell viability using CellTiter-Glo assay (Promega, Madison, WI) in the same wells.
Tox21 Assay Protocol Summary: PPARd-bla cells were dispensed at 3000 cells/6uL/well in 1536-well black wall/clear bottom plates using a Multidrop Combi (Thermo Fisher Scientific, Waltham, MA) dispenser. After the assay plates were incubated at 37 C and 5% CO2 for 5 h, 23 nL of compounds dissolved in DMSO, positive controls or DMSO only was transferred to the assay plate by a Pintool station (Kalypsys, San Diego, CA). The assay plates were incubated at 37C for 17 h. After 1 uL of LiveBLAzerTM B/G FRET substrate was added using a Bioraptr Flying Reagent Dispenser (FRD) workstation (Beckman Coulter, Indianapolis, IN, USA), the plates were incubated at room temperature for 2 h, and fluorescence intensity was measured by an Envision plate reader (PerkinElmer, Shelton, CT). For cell viability readout that measures cytotoxicity, 3 ul/well of CellTiter-Glo reagent was added into the assay plates using a Bioraptr FRD. After 30 min incubation at room temperature, the luminescence intensity in the plates was measured using a ViewLux plate reader (PerkinElmer).
On the % scale 0 is the no-effect control and ±100 the full control effect; potency means the concentration at half of the fitted maximal effect.

SMILES	activity change, negative = cytotoxicity	Potency
Nc1nc2ccc(OC(F)(F)F)cc2s1	2.49% (inactive)	–
CC[C@@H](CO)NCCN[C@@H](CC)CO	-0.704% (inactive)	–
CC(=O)OCC(=O)[C@@]1(OC(C)=O)[C@@H](C)C[C@H]2[C@@H]3C[C@H](F)C4=CC(=O)C=C[C@]4(C)[C@@]3(F)[C@@H](O)C[C@@]21C	-3.93% (inactive)	–
CCCCCCC(O)CCCCCCCCCCC(=O)OC (stereo not given)	-2.1% (inactive)	–
O=C(O)CCS	4.04% [at 81.1 µM] (inactive)	–
Cc1cc(CCC(=O)OCCOCCOCCOC(=O)CCc2cc(C)c(O)c(C(C)(C)C)c2)cc(C(C)(C)C)c1O	-10.2% (inactive)	–
CC[C@H]1OC(=O)[C@H](C)[C@@H](O[C@H]2C[C@@](C)(OC)[C@@H](O)[C@H](C)O2)[C@H](C)[C@@H](O[C@@H]2O[C@H](C)C[C@H](N(C)C)[C@H]2O)[C@](C)(O)C[C@@H](C)C(=O)[C@H](C)[C@@H](O)[C@]1(C)O	-12.8% (inactive)	–
CNS(=O)(=O)c1cc(C(=O)N2CCC(CCN3C4CCC3CC(n3c(C)nc5ccccc53)C4)(c3cccc(F)c3)CC2)c(Cl)cc1F (stereo not given)	–	8.71 µM (active)
CC(C)C1CCC(C(=O)N[C@H](Cc2ccccc2)C(=O)O)CC1 (stereo not given in full)	0.31% (inactive)	–
O=C(CCS)OCC(COC(=O)CCS)(COC(=O)CCS)COC(=O)CCS	0.26% (inactive)	–
NC(=O)c1ccccc1[N+](=O)[O-]	-1.43% [at 81.1 µM] (inactive)	–
CC(=O)OCC1=C(C(=O)O)N2C(=O)[C@@H](NC(=O)CSc3ccncc3)[C@H]2SC1	8.57% (inactive)	–
CCOc1ncc(F)c(=O)[nH]1	4.3% (inactive)	–
O=c1[nH][nH]c(=O)c2cc([N+](=O)[O-])ccc12	2.07% [at 81.1 µM] (inactive)	–
COc1ccc(N)c([N+](=O)[O-])c1	9.48% (inactive)	–
Nc1c(Cl)cc(Cl)cc1[N+](=O)[O-]	7.18% (inactive)	–
CNc1c2c(nn1C)CCCC2	0.474% (inactive)	–
CCOCCC(=O)OCC	2.98% [at 81.1 µM] (inactive)	–
CCOC(=O)c1ccc(NC(=O)CN2CCCCC2)cc1	1.94% (inactive)	–
CC(CN(CCN(CC(C)OCCO)CC(C)OCCO)CC(C)OCCO)OCCO (stereo not given)	1.99% [at 81.1 µM] (inactive)	–

SMILES	activity change, negative = cytotoxicity	Potency
CC(=O)Oc1cccc(O)c1	6.38% (inactive)	–
CC(C)c1ccc(C(=O)N=C(N)N)cc1S(C)(=O)=O	-5.93% (inactive)	–
COc1ccc(C2C(=O)c3ccccc3C2=O)cc1	4.76% (inactive)	–
COc1ccc2nc(S(=O)Cc3ncc(C)c(OC)c3C)[nH]c2c1 (stereo not given)	–	inactive
CC(=O)NCCO	13.6% (inactive)	–
COc1ccc(-c2cc(C(F)F)nn2-c2ccc(S(N)(=O)=O)cc2)cc1F	4.53% (inactive)	–
CC(=O)C(=O)CC(C)C	4.37% (inactive)	–
CCN(CC)CCNC(=O)c1cc(Cl)c(N)cc1OC	-2.74% (inactive)	–
Cc1c[nH]c2ccccc12	8.87% (inactive)	–
C=CCOC(=O)COCCC(C)C	-19.6% (inactive)	–
Nc1ccc(N=Nc2ccc(N)cc2)cc1	-2.95% (inactive)	–
COC(OC)OC	-1.34% (inactive)	–
COC1CCC=CO1 (stereo not given)	-1.39% [at 81.1 µM] (inactive)	–
Nc1ccc(S(=O)(=O)NCc2ccccc2)cc1	6.67% (inactive)	–
OCC(CO)n1cnc(-c2ccc(F)cc2)c1-c1ccnc(Oc2ccccc2)n1	-9.46% (inactive)	–
CCN(CC)CC(=O)Nc1c(C)cccc1C(=O)OC	-3.54% (inactive)	–
CNC1CCCN(c2c(F)cc3c(=O)c(C(=O)O)cn(C4CC4)c3c2OC)C1 (stereo not given)	-5.35% (inactive)	–
Cc1ccc2nc(N)[nH]c(=O)c2c1Sc1ccncc1	0.391% (inactive)	–
C[C@H](CS)C(=O)N1CCC[C@H]1C(=O)O	4.13% (inactive)	–
O=CNNC=O	-6.21% [at 81.1 µM] (inactive)	–
